Only a selection was taken, and hits are over-represented in it overall.
Tg IFNy HTS = T. gondii growth inhibition with IFN-gamma, primary screen, cell-based. Toxoplasma gondii growth in IFN-gamma-treated host cells; hits give low values. activity change, negative = inhibition, % (no concentration beside the values). 3.8% of 69,000 active. AID 1259416, 2018; in the data active = activity change below about -70%, passing the limit was not always enough;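 also: host cells are HeLa cells infected with Toxoplasma gondii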
An asterisk follows results filed as active.

SMILES | Tg IFNy HTS
O=C1c2ccccc2C2(c3ccccc3)N1CCN2C(=S)Nc1cccc(Cl)c1 (centres undefined) | 7
Cc1ccsc1CN1CCc2nc(C3CCCN3C(=O)C3CCC3)[nH]c(=O)c2C1 (centres undefined) | 20
COc1ccccc1CN(CCCN1CCOCC1)C(=O)c1ccccc1-c1ccccc1 | -5
CCc1ccc2oc(=O)cc(CN3CCN(Cc4nc(-c5ccccc5)oc4C)CC3)c2c1 | 10
O=C(NC(=O)c1ccc(C(F)(F)F)cc1)NN1CCCCCC1 | -77*
CCOC(=O)c1c(NC(=O)c2c(C)nn(-c3ccccc3)c2Cl)sc(C)c1C | -48
Cc1cc(F)ccc1NC(=O)Cn1c(=O)cc(C(=O)N2CCCCC2)c2ccccc21 | 8
C=CCOC[C@H]1CN(C)C(=O)[C@H]2CCN(C(=O)N3CCCC3)CC[C@H]12 | 5
O=C(Nc1cc(C(F)(F)F)cc(C(F)(F)F)c1)c1cc(Cl)ccc1O | -80*
COc1ccc(CNc2nc(-c3nnc(-c4cccc(Cl)c4)o3)nc3ccccc23)cc1 | -67
Cc1oc(-c2ccccc2)nc1Cn1nnc(C(=O)Nc2cccc(Cl)c2)c1C | 229
CCOC(=O)c1nc(-c2cccc(-n3cccc3)c2)no1 | -18
CC(C)n1cnc2c(NCC3CC3)nc(C3CCN(C(=O)c4ccccc4)CC3)cc21 | -82*
COc1ccccc1C(=O)Nc1cccc(NC(=O)c2c(Cl)cnn2C)c1 | -85*
CNC(=O)[C@H]1C[C@@H]2CN(Cc3ccoc3)C[C@@H]2N1C | -2
CCN(CC)c1ncnc2c1cnn2CC(=O)NCc1ccc(C)cc1 | -86*
CCCNC(=O)N1CCC2(CC1)c1cccn1-c1ccc(C)cc1N2CC | -16
COc1ccccc1N1CCN(C(=O)Nc2ccc(F)cc2)CC1 | -22
Cc1oc(-c2ccc(C(=O)NCCC(C)C)cc2)nc1CN1CCN(c2ccccc2)CC1 | -38
Cc1cccc2ncc(C(=O)N3Cc4cnc(CC(C)C)nc4C3)c(=O)n12 | 11
C[C@H](CO)N1C[C@H](C)[C@H](CN(C)C(=O)c2cnccn2)Oc2cc(C#CCC3CCCC3)ccc2S1(=O)=O | -100*
CCn1c(C2CCCN(C(=O)Cc3ccc4c(c3)OCO4)C2)nn(C)c1=O (centres undefined) | 7
Cc1ccc(C(=O)N2CCC3(CC2)CC(CC(=O)NCC2CC2)c2ccccc23)o1 (centres undefined) | -13
O=C(NCc1nc(-c2ccncc2)n[nH]1)Nc1ccccc1C(F)(F)F | -20
N#Cc1ccc(C#CCOC(=O)Nc2ccc(OC(F)(F)F)cc2)cc1 | 34
SMILES | Tg IFNy HTS
CC(CNC(=O)c1nc(N2CCOCC2)c2ccccc2n1)c1ccccc1 (centres undefined) | -57
CS(=O)(=O)N1CCCC2(COCCN(c3cnccn3)C2)C1 (centres undefined) | 0
COc1cccc(CNc2nc(-c3nnc(-c4cccc(Cl)c4)o3)nc3ccccc23)c1 | -86*
CCOc1ccccc1C(=O)Nc1ccc(-c2nc(Cn3cc(C)cn3)c(C)o2)cc1 | -45
CCN1c2cc(C)ccc2-n2cccc2C12CCN(C(=O)c1ccc(OC)cc1)CC2 | -90*
Cc1cnn(Cc2ccc(C(=O)N3CCN(c4nsc5ccccc45)CC3)o2)c1 | 16
Cc1cc(F)ccc1NS(=O)(=O)c1cc2c3c(c1)CCN3C(=O)CC2 | -45
COc1ccc2nc(C)cc(SCC(=O)c3ccc(Cl)cc3)c2c1 | 124
O=C(c1cn2ccsc2n1)N1CCc2c([nH]c3ccccc23)C1C1CCCCC1 (centres undefined) | -30
COc1cc2cc(CNc3ccc(N4CCN(C)CC4)cc3)c(=O)[nH]c2cc1OC | -18
CCOCC1CCC2(CCN(C(=O)COc3ccccc3)CC2)N1C (centres undefined) | 403
Cc1cccc(-c2nc(C)c(CCNS(=O)(=O)c3ccc(-c4ccccc4)cc3)s2)c1 | -84*
c1ccc(-c2nnc3n2C2(CCCCC2)Cc2ccccc2-3)cc1 | -66
CN1CC2(CCCN(C(=O)Cn3cc(C(N)=O)c4ccccc43)C2)OC1=O (centres undefined) | 14
Cc1nc(-c2cccc(F)c2)sc1CCNC(=O)C(=O)Nc1ccc2c(c1)OCO2 | -98*
Cc1cccc(C2=NC3(CCN(Cc4ccccc4C)CC3)NC2=O)c1 | -54
COc1ccc(NC(=O)c2nnn(Cc3nc(-c4ccc(OC(C)C)cc4)oc3C)c2C)c(OC)c1 | -38

From PubChem BioAssay
